PubChem BioAssay (NCI)
The panel holds about 83,000 compounds, 20% with a hit somewhere; the sample as a whole holds those more often.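 Negative percent growth values reflect cell death: -40 means 40% of the cells present at the start died, and -100 means all died.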 The source made the active and inactive calls. The calls were made as follows: active = growth percent below 10; inactive = the rest.

Legend:
Test in all cases: NCI-60 one-dose screen, 48 h (100 = growth as untreated, 0 = no growth, -100 = all killed)
Settings in all cases: 10 µM
HCT-15 colon = tested on: HCT-15 colon
HT29 colon = tested on: HT29 colon
SNB-75 CNS = tested on: SNB-75 CNS
SNB-19 CNS = tested on: SNB-19 CNS
U251 CNS = tested on: U251 CNS
PC-3 prostate = tested on: PC-3 prostate
SK-MEL-5 melanoma = tested on: SK-MEL-5 melanoma
UACC-62 melanoma = tested on: UACC-62 melanoma
SK-MEL-28 melanoma = tested on: SK-MEL-28 melanoma
LOX IMVI melanoma = tested on: LOX IMVI melanoma

Measured: growth

O=C(N/N=C/c1ccc(-c2cccc([N+](=O)[O-])c2)o1)c1[nH]c2ccc(Br)cc2c1-c1ccccc1
inactive: SNB-75 CNS 83.1% | SNB-19 CNS 32.9% | PC-3 prostate 18.8% | UACC-62 melanoma 33% | SK-MEL-28 melanoma 57.7%
active: HCT-15 colon 0.278% | HT29 colon -44.9% | U251 CNS 9.05% | SK-MEL-5 melanoma -20.7%

CC(C)(C)c1ccc(NCc2cn(-c3ccc(C(=O)O)cc3)nc2-c2ccc(C#N)cc2)cc1
active: HCT-15 colon -54.6% | HT29 colon 3.73% | SK-MEL-5 melanoma 7.94% | UACC-62 melanoma 8.63%
inactive: SNB-75 CNS 59.1% | SNB-19 CNS 24.6% | U251 CNS 22.8% | PC-3 prostate 20.6% | SK-MEL-28 melanoma 28.1%

C=C1CCC2C3(C)COC(c4cccc(F)c4)OC3CCC2(C)C1CC(O)C1=CCOC1=O (stereo unspecified)
active: HCT-15 colon 8.31%
inactive: HT29 colon 34.7% | SNB-75 CNS 74.2% | SNB-19 CNS 95.4% | U251 CNS 70.2% | PC-3 prostate 45.1% | SK-MEL-5 melanoma 60.1% | UACC-62 melanoma 64.6% | SK-MEL-28 melanoma 64.1%

Cc1ccc(/C=C/C(=O)c2ccc(S(=O)(=O)NCCNc3nc(Nc4ccc(F)cc4)nc(N(C)C)n3)cc2)cc1
inactive: SNB-75 CNS 81.3% | SNB-19 CNS 44.7% | PC-3 prostate 12.3% | SK-MEL-5 melanoma 29.4% | UACC-62 melanoma 32.5% | SK-MEL-28 melanoma 40.5%
active: HCT-15 colon -46.4% | HT29 colon -55.6% | U251 CNS -57.3%

Cc1ccc(F)cc1N/C=c1\s/c(=C(\C#N)C(=O)Nc2ccccc2)n(-c2ccccc2)c1=O
active: SNB-75 CNS 3.2%
inactive: HCT-15 colon 64.9% | HT29 colon 72.9% | SNB-19 CNS 36.2% | U251 CNS 74.2% | PC-3 prostate 74.5% | SK-MEL-5 melanoma 71.8% | UACC-62 melanoma 98.2% | SK-MEL-28 melanoma 95.7%

O=C1Nc2ccc(F)cc2/C1=C/c1cccc(OCc2ccccc2)c1
inactive: HT29 colon 20.6% | SNB-75 CNS 66.2% | SNB-19 CNS 23.9% | PC-3 prostate 20.4% | UACC-62 melanoma 16.5% | SK-MEL-28 melanoma 36.2%
active: HCT-15 colon 0.287% | U251 CNS 6.3% | SK-MEL-5 melanoma -24.7%

O=C1Nc2ccc(Cl)cc2/C1=C/c1cccc(OCc2ccccn2)c1
active: HCT-15 colon -66.8% | HT29 colon -63.8% | SNB-19 CNS 0.791% | U251 CNS -90.7% | PC-3 prostate -9.7% | SK-MEL-5 melanoma -47.3% | UACC-62 melanoma -81.2% | SK-MEL-28 melanoma -49.2%
inactive: SNB-75 CNS 34.8%

CCN1CCN(c2ccc(NC(=O)Nc3ccc4c(c3F)CCN4c3ccnc(C(=O)NC)c3)cc2C(F)(F)F)CC1
active: HCT-15 colon -91.1% | HT29 colon -79% | SNB-75 CNS -80.8% | SNB-19 CNS -84.3% | U251 CNS -93.8% | SK-MEL-5 melanoma -100% | SK-MEL-28 melanoma -83.6%
inactive: PC-3 prostate 23.4% | UACC-62 melanoma 95.8%

COc1cc(C2CC(c3ccc(C)cc3)=Nc3c(N)nc(N)nc3N2)ccc1Oc1nc(Nc2ccc(F)cc2)nc(N(C)C)n1 (stereo unspecified)
active: HT29 colon 9.46% | SK-MEL-5 melanoma -100%
inactive: HCT-15 colon 14.9% | SNB-75 CNS 104% | SNB-19 CNS 66.7% | U251 CNS 52.2% | PC-3 prostate 45.6% | UACC-62 melanoma 77.7% | SK-MEL-28 melanoma 88.3%

COc1ccc(-c2nc(S(=O)(=O)c3ccc(C)cc3)c(S(C)(=O)=O)o2)cc1
active: HCT-15 colon -72.6% | HT29 colon -74.8% | U251 CNS -90.3% | UACC-62 melanoma -58.2% | SK-MEL-28 melanoma -98.2%
inactive: SNB-75 CNS 43.6% | SNB-19 CNS 65.5% | PC-3 prostate 20.8% | SK-MEL-5 melanoma 10.1%

COc1ccc([C@H]2C(C(=O)c3ccc(Cl)cc3)C3(N[C@@H]2c2ccccc2)C(=O)Nc2ccc(Cl)cc23)cc1 (stereo partly specified)
inactive: SNB-75 CNS 35.8% | SNB-19 CNS 16% | PC-3 prostate 18.1%
active: HCT-15 colon -23% | HT29 colon -50.8% | U251 CNS -33.9% | SK-MEL-5 melanoma 4.07% | UACC-62 melanoma -63.1% | SK-MEL-28 melanoma 4.54%

Cc1cc2nc3c4ccccc4n(CCO)c3nc2cc1C
inactive: HCT-15 colon 71.2% | HT29 colon 98.1% | SNB-75 CNS 73.6% | SNB-19 CNS 87.7% | U251 CNS 64.7% | PC-3 prostate 57.3% | SK-MEL-5 melanoma 81.6% | UACC-62 melanoma 73.8% | SK-MEL-28 melanoma 91%

CC1(c2ccccc2)NC(=O)N(CC(=O)Nc2ccc(C(=O)/C=C/c3ccccc3)cc2)C1=O (stereo unspecified)
inactive: SNB-75 CNS 72.1% | SNB-19 CNS 66.1% | PC-3 prostate 31.6% | SK-MEL-5 melanoma 20.4% | UACC-62 melanoma 36.5% | SK-MEL-28 melanoma 62.3%
active: HCT-15 colon 2.92% | HT29 colon -23% | U251 CNS -15.2%

Cc1ccc(/C(N)=N/c2sc(-c3ccccc3)nc2-c2ccccc2)cc1
inactive: HCT-15 colon 46.1% | HT29 colon 50.6% | SNB-75 CNS 82.4% | SNB-19 CNS 97.3% | U251 CNS 75.1% | PC-3 prostate 90.6% | SK-MEL-5 melanoma 89.2% | UACC-62 melanoma 74.6% | SK-MEL-28 melanoma 81.5%

C=C1CCC2C3(C)COC(c4c(F)cccc4F)OC3CCC2(C)C1CC(O)C1=CCOC1=O (stereo unspecified)
inactive: HCT-15 colon 18.3% | HT29 colon 23% | SNB-75 CNS 45.1% | SNB-19 CNS 86.2% | U251 CNS 69.1% | PC-3 prostate 41% | SK-MEL-5 melanoma 68.2% | UACC-62 melanoma 79.7% | SK-MEL-28 melanoma 62.3%

CC1(C)CC[C@]2(C(=O)O)CC[C@]3(C)C(=CC[C@@H]4[C@@]5(C)C/C(=C/c6ccncc6)[C@H](O)C(C)(C)[C@@H]5CC[C@]43C)[C@@H]2C1
inactive: HCT-15 colon 15.7% | HT29 colon 35.3% | SNB-75 CNS 35.5% | SNB-19 CNS 41.8% | U251 CNS 28.9% | PC-3 prostate 28.2% | UACC-62 melanoma 52.6% | SK-MEL-28 melanoma 46.3%
active: SK-MEL-5 melanoma -23.2%

C#Cc1ccc(S(=O)(=O)Nc2cccc(-c3csc(NC(C)=O)n3)c2)cc1
inactive: HCT-15 colon 67.1% | HT29 colon 71.4% | SNB-75 CNS 60.4% | SNB-19 CNS 83.6% | U251 CNS 81.8% | PC-3 prostate 62.3% | SK-MEL-5 melanoma 43.2% | UACC-62 melanoma 48.7% | SK-MEL-28 melanoma 89.4%

Cc1ccc(/C=C/C(=O)c2ccc(NC(=O)CSc3nnc(-c4c[nH]c5ccccc45)n3-c3ccccc3)cc2)c(C)c1
inactive: HCT-15 colon 51.4% | HT29 colon 65.5% | SNB-75 CNS 92.6% | SNB-19 CNS 72.2% | U251 CNS 13.1% | PC-3 prostate 48.6% | SK-MEL-5 melanoma 88.3% | UACC-62 melanoma 72.8% | SK-MEL-28 melanoma 80.9%

COc1cc2c(c(OC)c1OC)C(=O)CC(c1cccc(NC(=O)c3cccc(N)c3)c1)O2 (stereo unspecified)
inactive: HCT-15 colon 64.9% | HT29 colon 94.7% | SNB-75 CNS 77.6% | SNB-19 CNS 86.1% | U251 CNS 81.1% | PC-3 prostate 70.9% | SK-MEL-5 melanoma 61.9% | UACC-62 melanoma 70.2% | SK-MEL-28 melanoma 100%

COc1cccc(COc2ccc(/C=C3\Oc4cc(O)ccc4C3=O)cc2)c1
inactive: HCT-15 colon 42.1% | HT29 colon 81.1% | SNB-19 CNS 36.1% | U251 CNS 50.7% | PC-3 prostate 67.8% | SK-MEL-5 melanoma 24.6% | UACC-62 melanoma 82.7% | SK-MEL-28 melanoma 71.1%
active: SNB-75 CNS -22.5%

N#Cc1c(-c2ccc(Cl)cc2)cc(-c2ccccc2)nc1OCc1ccccc1
inactive: HCT-15 colon 36.1% | HT29 colon 65% | SNB-75 CNS 74.7% | SNB-19 CNS 89.8% | U251 CNS 60.2% | PC-3 prostate 40.1% | SK-MEL-5 melanoma 54% | UACC-62 melanoma 62.3% | SK-MEL-28 melanoma 86%

O=C1NC(=NC23CC4CC(CC(C4)C2)C3)N/C1=C\c1ccc2ncoc2c1
active: HCT-15 colon 0.0072% | HT29 colon 4.66% | SNB-75 CNS -8.6% | SNB-19 CNS 6.88% | PC-3 prostate 5.37% | SK-MEL-5 melanoma 1.95% | LOX IMVI melanoma 0.372% | SK-MEL-28 melanoma -18.6%
inactive: U251 CNS 10%

S=c1nc(-c2ccccc2)cc(-c2cc3ccccc3nc2Cl)[nH]1
inactive: HCT-15 colon 49.7% | HT29 colon 67.6% | SNB-75 CNS 23.4% | SNB-19 CNS 81.2% | U251 CNS 83.2% | PC-3 prostate 60.1% | SK-MEL-5 melanoma 32.1% | LOX IMVI melanoma 44.9% | SK-MEL-28 melanoma 65.2%

Cc1cc(=O)oc2cc(OCCCCOc3ccc(/C=C/C(=O)Nc4ccccc4[N+](=O)[O-])cc3)ccc12
inactive: HCT-15 colon 104% | HT29 colon 117% | SNB-75 CNS 103% | SNB-19 CNS 97.8% | PC-3 prostate 109% | SK-MEL-5 melanoma 102% | UACC-62 melanoma 94.9% | LOX IMVI melanoma 107% | SK-MEL-28 melanoma 103%

Brc1ccc(/C=N/Nc2ncnc3sc4c(c23)CCN(Cc2ccccc2)C4)cc1
inactive: HCT-15 colon 58.3% | SNB-19 CNS 99.9% | U251 CNS 61.1% | PC-3 prostate 61.6% | SK-MEL-5 melanoma 94.8% | LOX IMVI melanoma 46.9% | SK-MEL-28 melanoma 41.9%
active: HT29 colon 4.77% | SNB-75 CNS -7.37%

O=C(CNc1nc(-c2ccccc2)cs1)Nc1ccccc1
active: HCT-15 colon -70.6% | HT29 colon -53.9% | SNB-19 CNS -68.4% | U251 CNS -85.2% | SK-MEL-5 melanoma -99.5% | LOX IMVI melanoma -90.1% | SK-MEL-28 melanoma -60.1%
inactive: SNB-75 CNS 29.2% | PC-3 prostate 12.3%

Cc1ccc(-c2cc(C(=O)N=Nc3c(O)[nH]c4ccc(Br)cc34)c3ccccc3n2)cc1
inactive: HT29 colon 42.1% | SNB-75 CNS 102% | SNB-19 CNS 61.1% | U251 CNS 21.7% | PC-3 prostate 52.9% | SK-MEL-5 melanoma 96.7% | LOX IMVI melanoma 25.3% | SK-MEL-28 melanoma 84.4%
active: HCT-15 colon 8.77%

O=C(CN1CCN(c2ncnc3c2cnn3-c2ccccc2)CC1)Nc1nncs1
inactive: SNB-19 CNS 58.4% | SK-MEL-5 melanoma 29.4% | SK-MEL-28 melanoma 72.3%
active: HCT-15 colon -30.7% | HT29 colon -61.5% | SNB-75 CNS -75% | U251 CNS -72.5% | PC-3 prostate -36.1% | LOX IMVI melanoma -87.4%

CN1CCN(c2ccc(Nc3nc(N4CCN(S(=O)(=O)c5ccc(Cl)cc5)CC4)c4sccc4n3)cc2)CC1
active: HCT-15 colon -78.6% | HT29 colon -51.3% | U251 CNS -85.2% | SK-MEL-5 melanoma -100% | LOX IMVI melanoma -90.1% | SK-MEL-28 melanoma -98.6%
inactive: SNB-75 CNS 67.1% | SNB-19 CNS 28.4% | PC-3 prostate 28.5%
